Among the data in PubChem BioAssay AID999 (SRMLSC, 2007) are viability values, retold here.

Unmarked numbers belong to inactive results. The source made the active and inactive calls.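 Rule for the calls: active = viability at or below 21.59%, 3 SD under the median of tested compounds; inactive = the rest.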

This experiment can be described thus: growth suppression of PTEN-null HCT116 cells, cell-based, validation, diverse DP compound set (AID 999).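 Note: 100% = median luminescence of untreated cell control wells and 0% = no signal.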 The note with it: CellTiter-Glo, 60 h, at 10 µM, stronger effect = lower value. (In general: ATP-based viability assays read luminescence as a measure of living cells.)
For orientation: viability means a read-out of living cells in per cent, often relative to untreated cells. In the case of `O=C(c1ccccc1)c1ccccc1`, the viability is 100%. With `C[C@H]1c2cccc(O)c2C(O)=C2C(=O)[C@]3(O)C(O)=C(C(N)=O)C(=O)[C@@H](N(C)C)[C@@H]3[C@@H](O)[C@@H]21`, the viability is 90.5%. On to `CN=C(NC#N)NCCSCc1nc[nH]c1C`, for which the viability is 99.4%.

With `OCCN(CCO)c1nc(N2CCCCC2)c2nc(N(CCO)CCO)nc(N3CCCCC3)c2n1`, the viability is 96.3%. As for `O=C1OC2(c3ccc(O)cc3Oc3cc(O)ccc32)c2ccccc21`, the viability was 96%. Under `CC(C)C[C@H]1C(=O)N2CCC[C@H]2[C@]2(O)O[C@](NC(=O)[C@@H]3C=C4c5cccc6[nH]c(Br)c(c56)C[C@H]4N(C)C3)(C(C)C)C(=O)N12` stands 76.4%. Take `Cc1cc(CC(=O)O)n(C)c1C(=O)c1ccc(Cl)cc1`: the viability was 95.5%. As for `COC(=O)Nc1nc2ccc(C(=O)c3cccs3)cc2[nH]1`, the viability was 50.2%. With `CC(C)=CCC/C(C)=C/COc1ccc2ccc(=O)oc2c1` the figure was 91.9%.

With `O=c1c(O)c(-c2ccc(O)c(O)c2)oc2cc(O)cc(O)c12`, the viability is 72.4%. For the compound `COc1ccc(C2CNC(=O)C2)cc1OC1CCCC1` (stereo not given), the viability was 96.5%.

Regarding `CC(=O)N1CCN(c2ccc(OC[C@H]3CO[C@](Cn4ccnc4)(c4ccc(Cl)cc4Cl)O3)cc2)CC1`, the viability was 70.7%. Turning to `C=C1CC[C@H](O)C/C1=C/C=C1\CCC[C@]2(C)[C@@H]([C@H](C)CCCC(C)C)CC[C@@H]12`, the viability is 92.4%. On to `CSc1ccc(/C=C2/C(C)=C(CC(=O)O)c3cc(F)ccc32)cc1`, for which the viability was 98%.

In the case of `O=c1[nH]c(=O)n(C2CCCO2)cc1F` (stereo not given), the viability was 101%. Under `COc1ccc(-c2cc(C(=O)O)no2)cc1` stands 97.7%; under `NC(=NCc1ccccc1)NC(=O)c1nc(Cl)c(N)nc1N`, 77.3%; under `Cc1ccc2c(c1)C(=O)C1(O)CCN(c3ccccc3)C1=N2` (stereo not given), 91.9%. In the case of `c1ccc2nc3ccccc3cc2c1`, the viability was 99.8%. With `CC12CC3(O)OC(O1)C1(COC(=O)c4ccccc4)[C@@H]3CC21O[C@@H]1O[C@H](CO)[C@@H](O)[C@H](O)[C@H]1O`, the viability is 95.3%. As for `COc1cccc2c1C(=O)c1c(O)c3c(c(O)c1C2=O)C[C@@](O)(C(=O)CO)C[C@@H]3OC1C[C@@H](N)[C@H](O)[C@H](C)O1` (stereo not given in full), the viability is 27.7%. As for `CNCCC(Oc1ccc(C(F)(F)F)cc1)c1ccccc1` (stereo not given), the viability was 85.8%. Under `COc1ccc2cc3[n+](cc2c1OC)CCc1cc2c(cc1-3)OCO2` stands 82.9%. As to `Nc1ccn([C@H]2CC[C@@H](CO)O2)c(=O)n1`, the viability is 93.9%. On to `[O][C@H]1[C@@H](O)[C@@H](CO)O[C@@H](O[C@@H]2[C@@H]3OC[C@H]2O[C@H](O[C@@H]2[C@@H](O)[C@H](C[C@@H]4[C@@H]5OC[C@H]4O[CH][C@@H]5O)O[C@H](CO)[C@@H]2OS(=O)(=O)O)[C@@H]3OS(=O)(=O)O)[C@@H]1O`, for which the viability was 100%. Regarding `CCn1cc(C(=O)O)c(=O)c2ccc(C)nc21`, the viability is 98.4%. Consider `Cn1cnc2c(NCc3ccccc3)nc(NCCO)nc21`, for which the viability is 90.6%.

Consider `CC[n+]1c(-c2ccccc2)c2cc(N)ccc2c2ccc(N)cc21`, for which the viability was 20.1% (active). As to `C[C@@H]1CC2C3CCC4=CC(=O)C=CC4(C)[C@@]3(F)[C@@H](O)CC2(C)[C@@]1(O)C(=O)CO` (stereo not given in full), the viability was 105%. As to `O=C1CCC(N2C(=O)c3ccccc3C2=O)C(=O)N1` (stereo not given), the viability was 96.8%.
